Data: PubChem BioAssay (NCATS)
Records with an inconclusive call do not appear. Calls of active or inactive are those of the source. Calls follow the shape of the full dose curve.

target: Vitamin D3 receptor (Homo sapiens) (UniProt P11473); test: qHTS assay for small molecule antagonists of vitamin D receptor signaling (AID 588541); details: HEK293T VDR-UAS-bla, beta-lactamase ratio, antagonist mode; series mostly up to 76.7 µM; activity change, negative = inhibition: at the top concentration;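 also: receptor activated by calcitriol during compound treatment; % is scaled to controls: 0 for no effect and ±100 for the full control effect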
Outline: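 VDR-UAS-bla HEK293T cells (2000/well, 2% charcoal-stripped FBS) were treated with titrated compounds plus 1-alpha,25-dihydroxyvitamin D3 (50 nM or 3 nM final) for 16 h at 37 C. CCF4 beta-lactamase fluorescence was read; Hill fits gave IC50.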

Vitamin D3 receptor (Homo sapiens), sequence (P11473 whole entry, looked up): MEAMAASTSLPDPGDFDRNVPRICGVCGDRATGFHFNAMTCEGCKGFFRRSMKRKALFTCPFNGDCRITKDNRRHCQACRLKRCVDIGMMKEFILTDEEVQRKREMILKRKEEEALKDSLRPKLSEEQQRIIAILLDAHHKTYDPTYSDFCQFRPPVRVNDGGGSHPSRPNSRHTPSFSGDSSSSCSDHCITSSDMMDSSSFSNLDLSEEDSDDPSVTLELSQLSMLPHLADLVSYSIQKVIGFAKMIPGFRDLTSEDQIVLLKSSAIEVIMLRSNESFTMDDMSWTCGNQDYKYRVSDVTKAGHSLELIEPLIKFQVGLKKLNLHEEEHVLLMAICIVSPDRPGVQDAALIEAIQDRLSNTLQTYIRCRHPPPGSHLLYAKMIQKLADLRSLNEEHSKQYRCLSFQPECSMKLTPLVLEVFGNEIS

Row | SMILES | activity change, negative = inhibition | outcome
1 | O=c1[nH]cnc2[nH]ncc12 | 2.24% (inactive) | –
2 | CC(=O)Oc1ccccc1C(=O)O | – | inactive
3 | NC(N)=NC(=O)c1nc(Cl)c(N)nc1N | -1.83% (inactive) | –
4 | NC(=O)c1cnccn1 | -0.651% (inactive) | –
5 | CNC[C@H](O)c1cccc(O)c1 | -4.61% (inactive) | –
6 | CCCC(CCC)C(=O)O | – | inactive
7 | NS(=O)(=O)c1cc2c(cc1Cl)NC=NS2(=O)=O | -8.53% (inactive) | –

target: Vitamin D3 receptor (Homo sapiens) (UniProt P11473); test: qHTS assay for small molecule agonists of vitamin D receptor signaling (AID 588543); details: HEK293T VDR-UAS-bla, beta-lactamase ratio, 16 h; series mostly up to 76.8 µM; activation: at the top concentration;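 also: 0% = DMSO basal and 100% = reference agonist control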
Outline: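 GeneBLAzer VDR-UAS-bla HEK293T cells in 2% charcoal-stripped FBS medium were dosed with compound titrations for 16 h at 37 °C; CCF4 β-lactamase readout (405 nm ex, 460/530 nm em). EC50 and efficacy from Hill fits, normalized to 50 nM calcitriol (100%) and DMSO (0%).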

Row | SMILES | activation | outcome
8 | O=c1[nH]cnc2[nH]ncc12 | 3.61% (inactive) | –
9 | C[C@]12CCC(=O)C=C1CC[C@@H]1[C@@H]2[C@@H](O)C[C@@]2(C)[C@H]1CC[C@]2(O)C(=O)CO | -2.57% (inactive) | –
10 | Cc1c(C)c2c(c(C)c1O)CCC(C)(COc1ccc(CC3SC(=O)NC3=O)cc1)O2 (configuration not stated) | -6.57% (inactive) | –
11 | CC(=O)Oc1ccccc1C(=O)O | – | inactive
12 | NC(N)=NC(=O)c1nc(Cl)c(N)nc1N | 5.69% (inactive) | –
13 | NC(=O)c1cnccn1 | 2.05% (inactive) | –
14 | CNC[C@H](O)c1cccc(O)c1 | 0.0728% (inactive) | –
15 | COc1ccc2nc(S(=O)Cc3ncc(C)c(OC)c3C)[nH]c2c1 (configuration not stated) | -8.33% (inactive) | –
16 | CCCC(CCC)C(=O)O | – | inactive
17 | NS(=O)(=O)c1cc2c(cc1Cl)NC=NS2(=O)=O | 2.31% (inactive) | –
